40 molecules from PubChem BioAssay (Tox21) can be followed below.

Each structure is given as a SMILES string. Inconclusive results are not listed. Activity calls are given as the source filed them. The call rests on the fitted dose curve; in most records, active means well fitted cell-killing curve with a large enough effect in the repeat runs; inconclusive means weak or mixed curves, or effect the other way; inactive means no such curve, though single readings can be large or run the other way.
On the % scale 0 is the no-effect control and ±100 the full control effect; potency means the concentration at half of the fitted maximal effect.

The assay is described as follows: qHTS assay to identify small molecule antagonists of the glucocorticoid receptor (GR) signaling pathway - cell viability counter screen (AID 720693). Further: nearly all actives have a fitted effect of over 55% in size. Particulars: GR-bla HeLa viability, CellTiter-Glo luminescence, 18 h, with 5 nM dexamethasone present; series mostly up to 58.5 µM; viability change, negative = cytotoxic: at the top concentration. An excerpt: National Center for Advancing Translational Sciences [NCATS]
NIH Chemical Genomics Center [NCGC]
U.S. Environmental Protection Agency [EPA]
National Institutes of Environmental Health Sciences [NIEHS]
National Toxicology Program [NTP]
U.S. Food and Drug Administration [FDA]
The Glucocorticoid receptor (GR) is one of the members of the nuclear receptor family of ligand-dependent transcription factors. GR plays a critical role in carbohydrate, protein and lipid metabolisms and programmed cell death. CellSensor GR-bla HeLa cell line (Invitrogen) contains a beta-lactamase reporter gene under the control of the glucocorticoid response element stably integrated into HeLa cells, a cervical cancer cell line that expresses glucocorticoid receptor. The activation of the reporter gene under culture conditions can be detected by fluorescence intensity. This cell line has been used to screen the Tox21 10K compound library and to identify the compounds that inhibit the GR signaling. The cytotoxicity of the Tox21 compound library against the GR-bla HeLa cell line was tested in parallel by measuring the cell viability using CellTiter-Glo assay in the same wells.
Tox21 Assay Protocol Summary:
The GR-bla HeLa cells were dispensed at 1500 cells/5 ul/well in 1536-well black wall/clear bottom plates using a Multidrop Combi (ThermoFisher Scientific, Waltham, MA) dispenser. After the assay plates were incubated at a 37 C/5% CO2 incubator for 4 hours, 23 nL of compounds dissolved in DMSO, positive controls or DMSO only was transferred to the assay plate by a pintool station (Kalypsys, San Diego, CA), followed by addition of 1 uL of dexamethasone (5 nM, final concentration in the well). The plates were incubated at 37 C for 18 hours. After 1 uL of LiveBLAzerTM B/G FRET substrate was added using a Flying Reagent Dispenser (Aurora Discovery, San Diego, CA), the plates were incubated at room temperature (RT) for 2 hours, and fluorescence intensity was measured by an Envision plate reader (PerkinElmer, Shelton, CT). After measurement of bla assay, 3 ul CellTiter-Glo (Promega, Madison, WI) was added to measure the cytotoxicity and the plates were then incubated at RT for 30 min. The luminescence was measured using a ViewLux (Perkin Elmer) plate reader.
In general terms: In qHTS, concentration-response curves come from the screen itself.
On to `COP(=O)(OC)O/C(=C\Cl)c1cc(Cl)c(Cl)cc1Cl`, for which the “viability change, negative = cytotoxic” value was 23.3% (inactive). On the same count and under the same terms, for `O=C(N[C@@H]1N=C(c2ccccc2F)c2cccc3c2N(CC3)C1=O)c1cc2ccccc2[nH]1` the value was 0.652% (inactive).

`CC(O)C(=O)[O][Hg][c]1ccccc1` (stereo not given): the Potency is 0.549 µM (active).

Turning to `CCCCn1cc[n+](C)c1.[Cl][Fe-]([Cl])([Cl])[Cl]`, the “viability change, negative = cytotoxic” value is -6.87% (inactive). For `CC(C)N(C(=O)CCl)c1ccccc1`, the Potency was 54.9 µM (active). Consider `CCCCN(CCCC)C(=S)[S-].CCCCN(CCCC)C(=S)[S-].[Ni+2]`, for which the “viability change, negative = cytotoxic” value was -10% (inactive).

As to `O=C1C[C@@H]2OCC=C3CN4CC[C@]56c7ccccc7N1[C@H]5[C@H]2[C@H]3C[C@H]46`, the Potency entry was “inactive”. With `COP(=S)(OC)Oc1nc(Cl)c(Cl)cc1Cl`, the “viability change, negative = cytotoxic” value was 10.2% (inactive). Same read-out and setting: as for `CN1CCc2cc3c(cc2C1O)OCO3` (stereo not given), the figure is 1.15% [at 78.9 µM] (inactive); as for `O=[N+]([O-])c1cccc2cccc([N+](=O)[O-])c12`, -10.1% [at 78.9 µM] (inactive).

Take `ClC(Cl)C(Cl)(Cl)Cl`: the “viability change, negative = cytotoxic” value is -1.18% (inactive). On the same count and under the same terms, as for `Clc1c(Cl)c(Cl)c(Cl)c(Cl)c1Cl`, the figure is -7.19% [at 7.04 µM] (inactive); as for `O.O.O.O.O.O.O=S(=O)([O-])[O-].[Ni+2]`, -18.4% (inactive); as for `COc1ccc2c(c1OC)C(=O)O[C@@H]2[C@H]1c2cc3c(cc2CCN1C)OCO3`, -21.9% (inactive). Still for that read-out and setting: as for `N#CSCc1ccccc1`, the figure is -2.83% [at 78.9 µM] (inactive). As to `c1ccc(N=NNc2ccccc2)cc1`, the Potency entry is “inactive”. As to `O=C(Cl)c1ccccc1F`, the “viability change, negative = cytotoxic” value was -0.633% (inactive).

With `CC(=O)[O-].CC(=O)[O-].O.O.[Zn+2]`, the “viability change, negative = cytotoxic” value is 26.9% (inactive). Still for that read-out and setting: as for `CC(C)=CCN1CC[C@@]2(C)c3cc(O)ccc3C[C@@H]1[C@@H]2C`, the figure is -8.93% (inactive); as for `CNC(=O)/C=C(\C)OP(=O)(OC)OC`, 1.56% (inactive).

In the case of `CC(C)c1c(CN(C)C(C)Cc2ccccc2)n(C)n(-c2ccccc2)c1=O` (stereo not given), the “viability change, negative = cytotoxic” value was 9.2% [at 27 µM] (inactive). In the case of `[O-][Cl+3]([O-])([O-])O`, the “viability change, negative = cytotoxic” value was 9.74% [at 78.9 µM] (inactive). On the same count and under the same terms, as for `C=Cc1cccc(CCl)c1`, the figure is 8.99% [at 78.9 µM] (inactive).

For the molecule `O=C(NC(=O)c1c(F)cccc1F)Nc1ccc(Oc2ccc(C(F)(F)F)cc2Cl)cc1F`, the “viability change, negative = cytotoxic” value was -24.9% (inactive). With `Fc1ccc(C(OCCN2CCN(CCCc3ccccc3)CC2)c2ccc(F)cc2)cc1`, the Potency is 21.3 µM (active). As to `CCC(C)Br` (stereo not given), the “viability change, negative = cytotoxic” value was -1.97% [at 78.9 µM] (inactive).

For the molecule `O=c1[nH]c(Cl)c(Cl)cc1Cl`, the “viability change, negative = cytotoxic” value was 0.981% (inactive). Still for that read-out and setting: for `Clc1cc(Cl)c(-c2cc(Cl)c(Cl)cc2Cl)cc1Cl` the value was 9.25% (inactive); for `Cc1c([N+](=O)[O-])cc2c(c1[N+](=O)[O-])C(C)(C)CC2(C)C`, 8.57% (inactive); for `Cc1cnc2c(C(=O)O)c(Cl)ccc2c1`, 0.269% (inactive).

For `COC(=O)c1ccccc1S(=O)(=O)NC(=O)Nc1nc(C)nc(OC)n1`, the “viability change, negative = cytotoxic” value is 7.5% (inactive). Same read-out and setting: for `Nc1nc(N)c(N)c(N)n1` the value was 15.6% [at 78.9 µM] (inactive); for `CC(C)NCC(O)c1ccccc1Cl` (stereo not given), 0.259% (inactive).

On to `CCN(CC)C(=S)S`, for which the Potency result is “inactive”. Turning to `C#CC1(O)CCCCC1`, the “viability change, negative = cytotoxic” value was 0.0351% (inactive).

As for `CCN(CC)CCN1C(=O)CN=C(c2ccccc2F)c2cc(Cl)ccc21`, the “viability change, negative = cytotoxic” value is -0.602% (inactive).

Take `CN(C)C(=S)SSC(=S)N(C)C`: the Potency entry was “inactive”. For the molecule `O=NN(CCO)CCO`, the “viability change, negative = cytotoxic” value was -3.27% (inactive). Same read-out and setting: for `Cc1c([N+](=O)[O-])c(C)c([N+](=O)[O-])c(C(C)(C)C)c1[N+](=O)[O-]` the value was -21.8% (inactive); for `Nc1c(Cl)c(Cl)c(Cl)c(Cl)c1Cl`, -20.1% (inactive).
